Screens: PubChem, National Center for Advancing Translational Sciences (NCATS)
An excerpt weighted towards active compounds, which were near 5.5% of everything screened.
CtBP-E1A inh = blocks the CtBP interaction with E1A; AlphaScreen GST-E1A/His-CtBP binding, 1536-well; active compounds read low; activity change, % (no concentration beside the values); 340,000 compounds, 0.49% hits; AID 651724; in the data active = activity change below about -65%; inconclusive = mostly about -30% to -63%
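GST-E1A and His-tagged CtBP (125 nM each as 5X stock) were preincubated with pin-transferred compound for 2 h at 37 °C in the dark, then glutathione donor and nickel acceptor beads were added for 1 h before AlphaScreen reading.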
Six1-Eya2 inh = blocks human Six1 binding to Eya2 | 360,000 compounds, 0.56% hits | Q15475+O00167 | activity change, % (test concentration not listed) | AlphaScreen GST-Six1/His-Eya2 binding, biochemical; active compounds read low; in the data active = activity change below about -65%; inconclusive = mostly about -30% to -63%
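Homogeneous AlphaScreen proximity assay pairing GST-Six1 with His-tagged Eya2 (added as 5X mix: 250 nM and 500 nM) in 50 mM Tris pH 8.0, 300 mM NaCl, 1 mM TCEP. Glutathione donor and nickel acceptor beads; 1 h, 37 °C, dark.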
RORg inh = inhibitors of mouse ROR gamma transcriptional activity | Drosophila S2 Gal4-RORgamma UAS-luciferase reporter, 20 h | Potency, µM (series often up to 53.6 µM), actives largely listed as inhibitors | 310,000 compounds, 5.4% hits; also: nearly all actives have a fitted effect of over 60% in size
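Schneider cells (Drosophila), stable Gal4 DBD–ROR gamma + UAS-luc; 1 hr cmpd preincubation; Cu2+ induction 700 uM final; 20 hr ambient; luminescence.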
Gal4-VP16 FLuc = inhibits Gal4-VP16 luciferase reporter, ROR gamma counter-screen | Drosophila S2 Gal4-VP16 UAS-luciferase, luminescence, 20 h | Potency, µM (top dose mostly 53.6 µM), hits mostly inhibitors | 310,000 compounds, 3.5% hits | AID 2546;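 also: Gal4-VP16 expression switched on by copper sulfate through the metallothionein promoter; nearly all actives have a fitted effect of over 50% in size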
CBFb-RUNX1 inh = inhibitors of human CBF-beta and RUNX1 interaction; AlphaScreen CBFb-His/RUNX1-biotin binding, biochemical; 230,000 tested, under 10 active; Q01196+Q13951; Potency, µM (doses to about 59.8 µM), actives largely listed as inhibitors
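AlphaScreen proximity signal reports loss of binding between His-tagged CBF-beta and biotin-labelled RUNX1, each at 30 nM. Proteins are pre-associated for 20 minutes, compounds added for 15 minutes, then beads for 90 minutes, all at ambient temperature.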
MBNL1 CUG block = blocks human MBNL1 binding to CUG repeat RNA; TR-FRET MBNL1-His/biotin-(CUG)12 binding, 665/545 ratio; Potency, µM (top dose mostly 57.5 µM), usual class: inhibitors; Q9NR56; 280,000 compounds, 0.036% hits; AID 2675; active = well fitted inhibition curve with a large enough effect in the signal ratio, with a control signal flat, not every such curve was filed as active; inconclusive = small, poorly fitted or top-dose-only effect, or effect the other way, or a change in a side signal; inactive = no such curve, though single readings can be large or run the other way; the % refers to the signal ratio
Target sequence (Q9NR56 whole entry, looked up): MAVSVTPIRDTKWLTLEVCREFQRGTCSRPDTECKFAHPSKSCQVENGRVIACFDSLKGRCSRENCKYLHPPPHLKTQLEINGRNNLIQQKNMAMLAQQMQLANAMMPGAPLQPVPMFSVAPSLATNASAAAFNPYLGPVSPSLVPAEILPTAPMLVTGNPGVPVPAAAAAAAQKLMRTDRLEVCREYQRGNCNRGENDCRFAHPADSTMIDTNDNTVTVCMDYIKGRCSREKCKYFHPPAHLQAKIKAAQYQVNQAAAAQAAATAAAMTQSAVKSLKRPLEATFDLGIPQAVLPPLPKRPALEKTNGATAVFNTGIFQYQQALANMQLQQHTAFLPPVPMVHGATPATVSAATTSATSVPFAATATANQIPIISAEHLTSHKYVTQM
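MBNL1-His + Biotin-(CUG)12, cpd titration 92 nM–58 uM; Tb anti-His Ab 0.055 ng/ul, SA-XL665 5 nM (final); 60 min RT; ratiometric 665/545 nm, Ex 340 nm; normalized to buffer and full-complex controls.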
Hits are given with their value; - = inactive; ? = inconclusive; . = no result given; ! = repeats disagree; [ ] = another dose, or the depositor's remark. Unless noted, calls follow the shape of the dose curve; as a rule, active = well fitted curve in the direction sought with a large enough effect; inconclusive = small, poorly fitted or top-dose-only effect, or another doubt; inactive = no such curve, though single readings can be large; an effect the other way counts as inactive or inconclusive.

SMILES	CtBP-E1A inh	Six1-Eya2 inh	RORg inh	Gal4-VP16 FLuc	CBFb-RUNX1 inh	MBNL1 CUG block
NC(C(=O)O)c1nn[nH]n1 (configuration not stated)	.	.	-	-	-	.
N=c1c(-c2nc3ccccc3[nH]2)cc(C(=O)c2cccs2)nn1-c1ccccc1	-	-	-	?	-	?
CCN(CC)C(=O)CN1CCN(Cc2ccc3c(c2)OCO3)CC1	-	-	-	-	.	-
O=C(/C=C\Nc1ccccn1)c1ccccc1	-	-	5µM	13µM	-	?
C=CCn1c(SCC(=O)N2CCOCC2)nc2ccccc2c1=O	-	-	-	-	.	-
CCN1C(=O)CC(N2CCC(C(=O)N3CCOCC3)CC2)C1=O (configuration not stated)	-	-	-	-	-	-
C=CCn1c(=S)[nH]c2scc(-c3ccc(C)o3)c2c1=O	-	-	0.282µM	1.26µM	-	-
COc1ccc(-c2nn(-c3ccccc3)cc2/C=N/Nc2ccccn2)cc1	.	.	1.58µM	3.98µM	-	-
O=C(CSc1nnc(-c2ccc(C(F)(F)F)cn2)o1)Nc1cccc(Cl)c1	?	-71.1	-	-	-	-
CCOC(=O)C1(Cc2cccc(Cl)c2)CCCN(C(=O)c2c(CC)noc2C)C1 (configuration not stated)	.	-	-	?	.	-
CCCn1c(C)cc(/C=C(\C#N)C(=O)OCC(=O)N(CC)c2c(N)n(Cc3ccccc3)c(=O)[nH]c2=O)c1C	-	-	.	.	.	.
Cc1cc(C)nc(N/N=C/c2ccccc2OCc2ccccc2)n1	-	-	8.9µM	?	-	-
CC(C)Cn1c(/C=C/c2ccco2)nc2ccccc21	-	-	11µM	?	-	-
CCCC[C@@H](C)/C=C(C)/C=C(\C)C(=O)NC1=C[C@@](O)(/C=C/C=C/C=C/C(=O)NC2=C(O)CCC2=O)[C@@H]2O[C@@H]2C1=O	.	.	0.45µM	1.3µM	-	.
CCOc1ccc(S(=O)(=O)NCC(=O)NC2CCCCC2)cc1	-	-	.	.	.	.
CCNC(=O)C/C(C)=N/NC(=O)C1CCCCC1	-	-	11µM	?	-	.
CC(=O)N1CCOc2ccc(S(=O)(=O)NCCc3cccc(C)c3)cc21	-	-	-	-	.	-
Cc1ccc(Nc2nc(CSc3nnc(-c4cccnc4)n3-c3ccccc3C)cs2)cc1	-	-	5µM	?	-	-
Cc1ccc(NC(=O)CN2CCCC2c2cccn2C)c(Br)c1 (configuration not stated)	.	-	.	.	.	.
COc1ccc(NC(=O)[C@@H]2CCCN2S(=O)(=O)c2ccccc2F)cc1S(=O)(=O)N1CCCCC1	-	-	.	.	.	.
CCc1nnc(NC(=O)C2COc3ccccc3O2)s1 (configuration not stated)	-	-	-	-	-	-
O=C(Nc1cccc(-c2cn3ccccc3n2)c1)c1cc2ccccc2oc1=O	-	-	?	8.9µM	-	?
COc1ccccc1CCC(=O)Oc1ccc(C#N)cc1OC	-	-	?	11µM	.	-
COc1cc(C(=O)OCC(=O)N2CCCC2)cc2c1OCCO2	.	-	.	.	.	.
CC(=O)Nc1ccc(NC(=O)COC(=O)c2c(-c3ccccc3)noc2C)cc1	-	-	.	.	.	.
SMILES	CtBP-E1A inh	Six1-Eya2 inh	RORg inh	Gal4-VP16 FLuc	CBFb-RUNX1 inh	MBNL1 CUG block
CCOc1ccc(N=Nc2ccc(O)c3ncccc23)cc1	?	-	0.28µM	0.4µM	.	-
O=C(COc1cccc(C(F)(F)F)c1)NCC(c1cccs1)N1CCOCC1 (configuration not stated)	-	-	.	.	.	.
O=C(CC1S/C(=N/N=C/c2cccs2)NC1=O)Nc1ccc(Cl)cc1 (configuration not stated)	-	-	?	?	-	.
COc1ccc(-c2nc(CS(=O)CC(=O)NCc3ccc(Cl)cc3)c(C)o2)cc1 (configuration not stated)	-	-	8.9µM	-	-	-
O=C(CCN1C(=O)COc2ccccc21)NCCCN1CCCC1	-	-	-	-	.	-
CC(=O)n1cc(C(C[N+](=O)[O-])SCCN)c2ccccc21 (configuration not stated)	-	-	13µM	?	-	-
N#C/C(=C\Nc1ccccc1O)c1nc2ccccc2o1	-	-	?	3.55µM	-	.
O=C(NC(=S)N(CCCCO)C1CCCCC1)c1sc2ccccc2c1Cl	-	-	0.1µM	0.89µM	-	-
O=C(O)CSc1cc(C(F)(F)F)nc(-c2ccccn2)n1	-	-	-	-	-	-
Cc1ccccc1-n1c(SCc2csc(Nc3ccccc3)n2)nnc1-c1cccnc1	-	-	?	?	-	-
Cc1ccc(-c2nnc(N)o2)cc1	-	-	-	-	-	-[11.5 µM]
CCCC1Cc2[nH]c(=O)c(C#N)cc2CO1 (configuration not stated)	-70	-	-	-	-	-
CN(Cc1ccc(Cl)cc1Cl)C(=O)C1CSC2(C)CCC(=O)N12 (configuration not stated)	-	-	.	.	.	.
CC(C)N(CCCNC(=O)c1ccc(CS(=O)(=O)c2c(Cl)cccc2Cl)o1)Cc1ccccc1	-	-	-	-	.	-
Fc1cc(F)cc(NC(=S)Nc2ccccc2N2CCOCC2)c1	-	-	12.6µM	-[10 µM]	-	-
O=C(O)c1cc(O)c2c(c1)[C@@H]([C@H]1c3cc(C(=O)O)cc(O)c3C(=O)c3c(O[C@@H]4O[C@H](CO)[C@@H](O)[C@H](O)[C@H]4O)cccc31)c1cccc(OC3O[C@H](CO)[C@@H](O)[C@H](O)[C@H]3O)c1C2=O (some centres not stated)	-	-82.4	.	.	.	.
Cc1ccc(NC(=S)NC(=O)C2CCCC2)cc1C	-	-	3.5µM	4.5µM	.	-
CC(C)OC(=O)C(C(=O)C(F)(F)F)c1cc(NS(=O)(=O)c2ccc3ccccc3c2)c2ccccc2c1O (configuration not stated)	-68	?	-	?	-	-
c1ccc(CNc2ccnc(-c3cccnc3)n2)cc1	.	.	-	-	.	.
Cc1ccc(NC(=S)Nc2ccc3nc(-c4ccccn4)c(-c4ccccn4)nc3c2)cc1C	-	-	14µM	?	-	?
CCC(C)(C)C1CCC2(CC1)NC(=O)N(CC(=O)Nc1cc(C(F)(F)F)ccc1N1CCOCC1)C2=O (configuration not stated)	-	-	.	.	.	-
Cc1cc(C)nc(N/N=C/c2ccccc2OCC(=O)O)n1	-	-	-	-	.	-
CCOC(=O)c1sc(NC(=O)CSc2nccn2C)nc1C	-	-	-	-	.	-
COc1cc(OC)cc(C(=O)NCC(=O)OCC(=O)/C=C2/N(C)c3ccccc3C2(C)C)c1	-	-	-	18µM	-	.
CCSc1nc2ccccc2n1C(=O)c1ccc(S(=O)(=O)N2CCCCCC2)cc1	-	-	-	-	-	?
O=c1c2c(nc3c(-c4ccccc4)c[nH]n13)CCCC2	-	-	10µM	?	-	-
Cc1cccc(OCC(=O)Nc2ccncc2)c1C	-	-	?	3.2µM	.	-
C=CCNc1nc(-c2c(C)nc3sccn23)cs1	-	-	?	-	-	-
